Measured values reported in PubChem BioAssay AID620 (Sanford-Burnham Center for Chemical Genomics, 2007).
The whole screen tested about 87,000 compounds, of which about 360 (0.41%) were called active. Shown is part of a subset that was picked to be rich in actives. Unmarked numbers belong to inactive results. Rule as the data show it: active = cytotoxicity above about 50%; inactive = the rest.

experiment: HT1080 cell viability loss – fluorescence readout (AID 620); conditions: at 10 µM, stronger effect = higher value;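 also: cells exposed to compound overnight then 4 h with Alamar Blue; 0% = vehicle DMSO and 100% = killing control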

| SMILES | cytotoxicity |
| --- | --- |
| COC(=O)c1ccc(OC(=O)c2ccc(OCc3c(C)noc3C)c(OC)c2)cc1 | -2% |
| CCOc1ccc(CSC2=NCCN2)cc1Cl | 12.8% |
| CCOC(=O)c1cn(CC(=O)Nc2ccc(C)cc2)nn1 | -1.5% |
| Cc1cc(C)c2nc(SCC(=O)N3CCCCC3)c(C#N)cc2c1 | -0.9% |
| O=C(Nc1ccc(NC(=O)C2CCCCC2)nc1)c1ccco1 | -0.2% |
| COC(=O)c1ccc(NC(=O)CSc2nc3cccnc3n2C)cc1 | -2.4% |
| COc1ccc(CCN(C)C(=O)N2CCOCC2)cc1OC | -5.8% |
| O=C(Nc1ccccn1)C(=O)N1CCCCC1 | 4.7% |
| CS(=O)(=O)N1CCCC(C(=O)NCCCN2CCc3ccccc3C2)C1 (configuration not stated) | -1.1% |
| N#CC1=C(N)Oc2c(ccc3ccccc23)C1c1cccs1 (configuration not stated) | 65.3% (active) |
| Cc1ccc(S(=O)(=O)Nc2ccnc3ccccc23)cc1 | 5.4% |
| CCn1ncc(Br)c1C(=O)NC(C)c1ccccc1 (configuration not stated) | 9% |
| O=C(NCC(c1cccnc1)N1CCN(c2ccccc2F)CC1)c1ccccc1 (configuration not stated) | -1.1% |
| CC(CCc1ccccc1)NC(=O)CSc1nnnn1C (configuration not stated) | 9.7% |
| CCOc1ccc(S(=O)(=O)Nc2cc(OC)ccc2OC)cc1 | 59.8% (active) |
| COc1ccc(CCn2c(-n3nc(C)cc3C)nc3c2c(=O)[nH]c(=O)n3C)cc1 | 55.6% (active) |
| COc1ccc(C2=NOC(C(=O)NCc3ccco3)C2)cc1 (configuration not stated) | 6% |
| CCOC(=O)c1ccc(NC(=O)C(CC)(CC)C(=O)OCC)cc1 | -4.9% |
| Cc1ccccc1-n1cnc2cc(NCc3cccs3)ccc21 | 33.7% |
| O=C(N1CCOCC1)N1CCN(c2ccccn2)CC1 | 6.2% |
| O=C(Nc1ccc(N2CCN(C(=O)c3ccco3)CC2)c(Cl)c1)c1cc2ccccc2o1 | 81.6% (active) |
| COc1cc2c(cc1OC)C1Cc3ccc(OC)c(OC)c3CN1CC2 (configuration not stated) | -0.8% |
| COc1ccc(C(=O)c2ccc(OC)c3cccc(O)c23)cc1OC | -5.2% |
| COc1cc(C)c(C(C)C)cc1S(=O)(=O)n1cnc(C)c1 | 61.2% (active) |
| Cn1c(-c2sc(=S)n(-c3ccccc3)c2N)nc2ccccc21 | -7.2% |

| SMILES | cytotoxicity |
| --- | --- |
| COc1ccc(CC2C(=O)OC(C)(C)OC2=O)cc1 | -9.2% |
| COc1ccc(OC)c(-n2nnnc2SCC(=O)Nc2ccc(C(=O)N3CCCCC3)cc2)c1 | -11.6% |
| COc1ccc(Br)cc1CN1CCCC(C(=O)N2CCCCCC2)C1 (configuration not stated) | 1.9% |
| C/C=C/COC(=O)c1[nH]c2c(c1C)C(=O)CC(c1ccco1)C2 (configuration not stated) | 65.5% (active) |
| Cc1c(C(=O)N2CCOCC2)[nH]c2c1C(=O)CC(c1ccccc1Cl)C2 (configuration not stated) | 34.2% |
| CS(=O)(=O)c1nc(-c2ccccc2)cc(C(F)(F)F)n1 | 59.4% (active) |
| Cc1cc(NCCCn2ccnc2)n2ncc(-c3ccccc3)c2n1 | -5.3% |
| OC(CCN1CCCC1)(c1ccccc1)C1CCCCC1 (configuration not stated) | -2.5% |
| COc1ccc(C2C(C(C)=O)=C(O)C(=O)N2C)c(OC)c1 (configuration not stated) | 5.8% |
| O=C(Nc1cccc(Cl)c1)N(CCN1CCOCC1)Cc1cccc(Cl)c1 | 24% |
| CCOC(=O)/C(=C/Nc1ccccc1)[N+](=O)[O-] | -10.2% |
| COc1ccc(CS(=O)(=O)/C(Cl)=C(/Cl)C(=O)Nc2ccc(OC)nc2)cc1 | 63.1% (active) |
| CC1=C(C(=O)OCc2ccccc2)C(c2ccccc2OC(=O)c2ccc(I)cc2)NC(=O)N1CCCC(=O)O (configuration not stated) | -5.3% |
| Cc1csc(NC(=O)CN2C(=O)C3CC=CCC3C2=O)n1 (configuration not stated) | -13.5% |
| O=C(CSCCc1ccccn1)Nc1ccccn1 | 3.4% |
| COC(=O)c1ccc(NC(=O)COc2ccc(S(=O)(=O)N3CCCCC3)cc2)cc1 | -6.1% |
| COc1ccc(NC(=O)c2ccco2)c(NC(=O)Cc2cccs2)c1 | -0.8% |
| CCCC12CN3CC(C)(CN(C1)C3c1ccc3c(c1)OCO3)C2=O (configuration not stated) | -1.1% |
| O=C(O)c1cccc(CN2C(=O)CSC2=O)c1 | 3.1% |
| COc1ccccc1N1CCN(C(=O)c2cc3sccc3n2C)CC1 | -5.4% |
| O=C(CCl)Nc1cc(-c2ccccc2)nn1-c1ccccc1 | 54.1% (active) |
| Cc1nnc(NC(=O)CSc2nccn2-c2cccc(C)c2C)s1 | 54.7% (active) |
| COc1ccc(C2C(C#N)=C(C)NC3=C2C(=O)c2ccccc23)cc1 (configuration not stated) | 3% |
| CCOC(=O)CSc1nnc(Cn2c(=O)sc3ccccc32)n1C | 1.9% |
| Cn1cc(/C=N/n2cnc3scc(-c4ccccc4)c3c2=O)c2ccccc21 | 52.6% (active) |

| SMILES | cytotoxicity |
| --- | --- |
| C#CC(C)(CC)NC(=O)Cn1nnc(-c2ccc(S(C)(=O)=O)cc2)n1 (configuration not stated) | -5.1% |
| Nc1nonc1C(=O)NCCNCc1ccccc1OCc1ccccc1F | 0.5% |
| CC[Si](CC)(CC)c1c2c(nc3ccc(OC)cc13)-c1cccc(=O)n1C2 | -6.3% |
| COc1cccc(-c2nnc(SCC(N)=O)n2-c2ccc(Cl)cc2)c1 | -0.4% |
| COC(=O)CN1C(=O)C2(C(C#N)=C(N)Oc3c2c(C)nn3-c2ccccc2)c2ccccc21 (configuration not stated) | -65.1% |
| O=C(CNS(=O)(=O)c1ccc(F)cc1)N1CCN(c2ccccc2)CC1 | 7% |
| COCCNC(=O)C(c1cccs1)N(C(=O)Cn1nnc2ccccc21)c1ccccc1 (configuration not stated) | 2.1% |
| Cc1cc(NC(=O)CSc2nnc3c(C)cc4c(C)ccc(C)c4n23)no1 | 58.9% (active) |
| CCn1c(CSc2nc3ccccc3n2C)nc2ccccc21 | 27.6% |
| O=S(=O)(c1ccccc1)N1c2cc(Cl)ccc2Oc2nc3ccccc3nc21 | -4.7% |
| CCN(CC)c1nc(N)nc(NS(=O)(=O)c2ccc(Cl)cc2)n1 | 51.4% (active) |
| O=C(O)C1CC=C(Cl)CC1C(=O)NCC1OCCc2ccccc21 (configuration not stated) | 22.3% |
| COc1ccc(OC)c(N2CC(O)=C(c3nc4ccccc4s3)C2=N)c1 | -5.7% |
| COC(=O)c1ccc2c(c1)C(C)(C)C(/C=C/c1ccc(OC)c(OC)c1OC)=[N+]2C | 64.8% (active) |
| COc1ccccc1NC1=NC(C)(C)N=C(N)N1 | -26.5% |
| NS(=O)(=O)c1ccc(CCNc2nc(CN3CCCCC3)nc3sc4c(c23)CCC4)cc1 | 28.3% |
| Cc1ccsc1C1NC(=O)c2ccccc2N1 (configuration not stated) | 7.3% |
| O=C(NCCN1CCN(c2ccccc2F)CC1)C1CC(=O)N(C2CCCC2)C1 (configuration not stated) | 7% |
| COc1ccc(NC(=O)c2cc(-c3ccccc3OC)on2)cc1 | 38.4% |
| CC(C)C1N(c2ccccc2)C(N)=C(C#N)C1(C#N)C#N (configuration not stated) | -5.5% |
| CCCC1=Nc2cc(C(=O)NCCCOC(C)C)ccc2Sc2ccccc21 | 6.2% |
| COc1ccc(C(=O)Nn2c(C)ccc2C)cc1OC | -1% |
| CCOC(=O)Cn1c(=O)oc2cc(S(=O)(=O)N3CCN(c4ccccn4)CC3)ccc21 | -4.7% |
| COCC(=O)Nc1c(C(=O)Nc2ccccc2OC)oc2ccccc12 | -17.1% |
| O=C(NCc1cccs1)C1CC(c2ccccc2O)=NO1 (configuration not stated) | -1.4% |

| SMILES | cytotoxicity |
| --- | --- |
| CCC(=O)N1CCN(c2ccc(NC(=O)c3cc4ccccc4o3)cc2)CC1 | 1.3% |
| COc1ccc2nc(NCc3ccccc3)[nH]c2c1 | 24.9% |
| Cn1c(=O)c2c(-c3ccccc3)n(-c3ccccc3O)cc2n(C)c1=O | 35.8% |
| O=C(N1CCOCC1)n1nnc2ccccc21 | -1.4% |
| CCc1c(C)sc(NC(=O)C2CCCO2)c1C#N (configuration not stated) | 0.6% |
| CCN1C(=O)/C(=C\N2CCCc3ccccc32)SC1=S | 52.5% (active) |
| Cc1ccc(S(=O)(=O)N(C)c2ccc(OCC(=O)OCc3c(C)noc3C)cc2)cc1 | 11.5% |
| COc1cc(C#N)ccc1OCC(=O)c1ccc2c(c1)OCCO2 | -5.9% |
| CCOc1ccc(Br)cc1/C(C)=N\NC1=NCCN1 | 12.3% |
| Cc1ccc2[nH]c(-c3ccccc3)cc(=O)c2c1 | 71.1% (active) |
| Cn1cc(Cl)c(C(=O)N/N=C/c2ccc(OS(=O)(=O)c3ccccc3)cc2)n1 | 6.3% |
| Cc1ccc2c(c1)c1c3n2CCN(C(=O)Cn2c(-c4ccccc4)noc2=O)C3CCC1 (configuration not stated) | 4.8% |
| COc1cc(C(=O)Nc2cccc3cccnc23)cc(OC)c1OC | 5.4% |
| COc1ccc2c(c1)C(C1=C(O)CC(C)(C)CC1=O)C1=C(CC(C)(C)CC1=O)O2 (configuration not stated) | 10.3% |
| Fc1ccc(-c2cc3nc4c(c(N5CCOCC5)n3n2)CCCC4)cc1 | -15.8% |
| O=C(NC1CC1)c1sccc1-n1cccc1 | 4% |
| Cc1nnc(SCC(=O)Nc2cc(C(F)(F)F)ccc2N2CCOCC2)o1 | 7% |
| COc1cc(C2=NOC(C(=O)NCc3cccs3)C2)cc(OC)c1OC (configuration not stated) | 58.1% (active) |
| Cc1ccc(NC2=C/C(=N\S(=O)(=O)c3cccs3)c3ccccc3C2=O)c(C)c1 | 61.6% (active) |
| COc1ccc(CNC(=O)Nc2ccc(C)cc2)cc1 | -2.8% |
| COC(=O)[C@@H]1C[C@@H]2CC[C@@H](O)C[C@@H]2N1Cc1ccc(-c2ccccc2)cc1 | 1.4% |
| COc1ccccc1NC(=O)c1ccc(NS(C)(=O)=O)cc1 | -6.8% |
